We go through 11 compounds from PubChem BioAssay (NCI).

What all share (experiment): NCI-60 one-dose screen, 48 h (100 = growth as untreated, 0 = no growth, -100 = all killed)
The subject of test [1] is SR leukemia. Particulars: 10 µM.
Test [2] concerns RPMI-8226 leukemia. To be noted: 10 µM.
The test system of test [3] is OVCAR-8 ovarian. To be noted: 10 µM.
For test [4], the system named is OVCAR-5 ovarian. To be noted: 10 µM.
The test system of test [5] is OVCAR-4 ovarian. Particulars: 10 µM.
For test [6], the system named is IGROV1 ovarian. To be noted: 10 µM.
For test [7], the system named is NCI/ADR-RES ovarian. Particulars: 10 µM.
The subject of test [8] is BT-549 breast. Particulars: 10 µM.
In test [9] the test system is SW-620 colon. To be noted: 10 µM.
The test system of test [10] is MCF7 breast.
Test [11] relates to HCT-116 colon. Particulars: 10 µM.
Test [12] has as its system HCC-2998 colon. To be noted: 10 µM.
Test [13] relates to KM12 colon. To be noted: 10 µM.
Test [14] deals with SK-OV-3 ovarian. Particulars: 10 µM.
Test [15] has as its system HS 578T breast. To be noted: 10 µM.
In test [16] the test system is T-47D breast. Particulars: 10 µM.
Test [17] concerns MDA-MB-435 melanoma. To be noted: 10 µM.
For test [18], the system named is OVCAR-3 ovarian. To be noted: 10 µM.

Structures are written as SMILES. “And” between values parts separate entries of the source, which are not always exact repeats. Equal entries are not always repeated. Compounds without any hit were thinned out: in the full panel of roughly 83,000, 20% have a hit.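 96-well plates, one dose, 48 hours. Percent growth reported; active if below 10.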 A number with no mark means an inactive call. The source made the active and inactive calls.

For `CN(C)c1nc2c([nH]1)c(=O)n(C)c(=O)n2C`, the growth in [1] was 102%; in test [2], 91.7%; in [3], 96.9%; in test [4], 104%; in [5] it was 112%; in test [6], 101%. Further, the growth in test [7] was 106%; in test [8] it was 103%; in [9] it was 102%; in [10] (10 µM unless noted) it was 106%; in test [11] it was 97%; in test [12], 89.8%. Further, in [13], the growth is 109%.

`O=C1OC[C@H]2[C@H](c3ccc(O)c(O)c3)c3cc(O)c(O)cc3C[C@H]12`: the growth is 330% in test [1]; 167% in test [2]; 127% in [3]; 100% in test [4]; 110% in [5]; 135% in [14]. Further, the growth in test [15] was 111%; in test [7], -28.4% (active); in [16], 131%; in test [8] it was 134%; in [17], 121%; in [9] it was 107%. Also, the growth in test [10] (10 µM unless noted) was 121%; in [11], 103%; in test [13] it was 112%.

On to `CC(=O)c1sc2c(c1OC(=O)c1ccc(Cl)cc1Cl)c(=O)n(-c1ccccc1)c(=S)n2-c1ccccc1`, for which the growth in test [1] was -10.4% (active); in test [2] it was -43.1% (active); in [4], -4.64% (active); in test [14], 5.36% (active); in test [18] it was 24.1%; in [15] it was -26.8% (active). Further, the growth in test [7] was 7.59% (active); in test [16], 61.1%; in test [8] it was -24.4% (active); in [17], 4.71% (active); in [9], 14%; in test [10] (10 µM), 51.2%. The growth was 6.27% (active) and -47.6% (active) in test [10] (100 µM); -0.425% (active) in test [11]; 24.6% in test [12]; -0.943% (active) in test [13].

`CO[C@H]1C[C@@H]2CC[C@@H](C)[C@@](O)(O2)C(=O)C(=O)N2CCCC[C@H]2C(=O)O[C@H]([C@H](C)C[C@@H]2CC[C@@H](O)[C@H](OC)C2)CC(=O)[C@H](C)C=C(C)[C@@H](O)[C@@H](OC)C(=O)[C@H](C)C[C@H](C)/C=C/C=C/C=C1C`: the growth in [1] was 23.7%; in test [2] it was 23.8%; in [4], -6.29% (active); in [5], 33.3%; in [14] it was 45.1%; in test [6], 11.9%. For the same compound, the growth is 55.1% in test [18]; -10.4% (active) in test [7]; 19.4% in [16]; 15.6% in test [8]; 49% in test [17]; 58% in test [9]. Besides, the growth in test [10] (10 µM unless noted) was 23.8%; in test [11], 31.1%; in test [12], 146%; in test [13], 60.9%.

Take `[O-][N+](=Nc1cccc(Cl)c1)c1cccc(Cl)c1`: the growth in test [1] is 141%; in [3], 114%; in test [4], 88.3%; in [5], 61.8%; in [14], 110%; in test [6] it was 76.4%. Also, the growth in [18] is 111%; in test [15], 112%; in [7] it was 99%; in test [16] it was 30.2%; in test [8], 73.1%; in test [17] it was 102%. Also, the growth in test [9] is 90.4%; in test [10] (10 µM unless noted), 27.6%; in test [11], 90.6%; in [12] it was 63.1%; in test [13] it was 91.9%.

Take `CCNCCCCNCCCCNCCCCNCCCCNCC`: the growth was 68.5% in test [1]; 82.4% in test [2]; 108% in [4]; 118% in test [14]; 93.4% in test [18]; 76.2% in test [15]. Also, the growth in [7] was 122%; in test [16] it was 72.2%; in [8], 123%; in test [17], 50.2%; in test [9], 68.3%; in [10] (10 µM unless noted) it was 101%. Further, the growth in test [11] is 92.6%; in test [12] it was 101%.

As to `CCCCCC(C)(CC(=O)O)CC(=O)O`, the growth in test [1] was 94.1%; in [3], 103%; in test [4] it was 97.4%; in test [5], 104%; in test [14] it was 114%; in test [6], 110%. Also, the growth in [18] was 126%; in [15], 107%; in [7] it was 119%; in [16], 104%; in test [8] it was 113%; in test [17], 107%. Further, the growth in [9] is 106%; in test [10] (10 µM unless noted) it was 90%; in test [11], 112%; in [12], 113%; in test [13], 115%.

In the case of `O=C(Nc1cc(-c2ccccc2)[nH]n1)c1ccc(Cl)cc1`, the growth is 47.7% in [1]; 84.3% in [3]; 80.7% in [4]; 71% in test [5]; 62.7% in test [14]; 3.1% (active) in [6]. Moreover, the growth is 80.5% in [18]; 80.6% in test [15]; 85% in test [7]; 74.1% in test [16]; 83.5% in test [8]; 86.4% in test [17]. Besides, the growth in [9] is 86.1%; in [10] (10 µM unless noted), 87.6%; in test [11] it was 72.3%; in [12], 100%; in test [13] it was 48.6%.

Consider `c1ccc(/C(=N\N=C(/c2ccccc2)c2cccs2)c2cccs2)cc1`, for which the growth in test [1] was 87.3%; in test [3], 95%; in test [4], 98.5%; in test [5], 97.1%; in [14], 105%; in test [6], 105%. In addition, the growth in test [18] is 99.7%; in [15] it was 105%; in test [7], 102%; in test [16], 86.7%; in test [8], 102%; in test [17], 103%. Further, the growth in test [9] is 98%; in [10] (10 µM unless noted), 96%; in test [11] it was 91.9%; in [12], 101%; in test [13], 97.1%.

Take `CSC[C@H](NC(=O)COc1cccc2cnccc12)C(=O)NC(Cc1ccccc1)C(O)C(=O)N1CSC[C@H]1C(=O)NC(C)(C)C` (stereo partly drawn): the growth in test [1] is 84.5%; in [2], 102%; in test [4], 91.7%; in test [14], 115%; in test [18], 101%; in test [7] it was 106%. The growth in test [16] was 111%; in test [8], 105%; in [17] it was 103%; in test [9], 105%; in [10] (10 µM unless noted), 114%; in [11] it was 121%. In addition, the growth in test [12] was 108%; in [13], 116%.

Regarding `CC(=O)OCCO`, the growth was 107% in [1]; 101% in test [3]; 102% in test [4]; 100% in test [5]; 113% in test [14]; 113% in test [6]. Moreover, the growth is 110% in test [18]; 115% in test [15]; 110% in [7]; 109% in test [16]; 109% in test [8]; 107% in [17]. Moreover, the growth is 107% in test [9]; 96.9% in test [10] (10 µM unless noted); 103% in [11]; 111% in [12]; 108% in test [13].
